Measurements from PubChem BioAssay (EPA / NIEHS).
Several values for one entry are separate records, joined by “and”; a condition that tells them apart may be missing. Identical values can stand only once. The source holds several records for some structures; these can differ, active in one and inactive in another. Activity calls are given as the source filed them. The calls were made as follows: active = hit-call score of the fitted dose curve at least 0.9, where 1 is the maximum; inactive = score below 0.9.

Tests used:
Conditions in all cases: mRNA level, 48 h; actives raise or lower the signal
[1] = read-out: Hypoxia-inducible factor 1-alpha (Homo sapiens) (UniProt Q16665); experiment: LTEA_HepaRG_HIF1A: Life Technologies and Expression Analysis (LTEA) Assay for Hypoxia-inducible factor 1 (HIF1A) Trancription factor using HepaRG (AID 2283503)
In short: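 Differentiated HepaRG cells in serum-free induction medium exposed 48 h, in duplicate, to 8-point half-log series from 100 uM in 0.5% DMSO. HIF1A mRNA measured by TaqMan qRT-PCR, normalized to ACTB/GAPDH/POLR2A, fitted bidirectionally versus DMSO.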

[2] = read-out: 3-Hydroxy-3-Methylglutaryl-CoA Synthase 2 (HMGCS2), HMGCS2 (gene 3158); experiment: LTEA_HepaRG_HMGCS2: Life Technologies and Expression Analysis (LTEA) Assay for 3-Hydroxy-3-Methylglutaryl-CoA Synthase 2 (HMGCS2) using HepaRG (AID 2283504)
In short: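 HepaRG, plated 48 h then switched to serum-free induction media; cmpd 8-pt, max 100 uM, 1/2-log, 0.5% DMSO, n=2, 48 h. HMGCS2 mRNA by Fluidigm TaqMan qRT-PCR, ACTB/GAPDH/POLR2A norm; bidirectional fit vs DMSO.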

[3] = read-out: HGF (gene 3082); experiment: LTEA_HepaRG_HGF: Life Technologies and Expression Analysis (LTEA) Assay for Hepatocyte Growth Facto (HGF) using HepaRG (AID 2283505)
In short: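 Read-out is HGF transcript level by qRT-PCR, normalized to three housekeeping genes, fitted bidirectionally against 0.5% DMSO vehicle. Human HepaRG cells received test chemicals for 48 h at up to 100 uM.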

[4] = read-out: Insulin Like Growth Factor 1 (IGF1), IGF1 (gene 3479); experiment: LTEA_HepaRG_IGF1: Life Technologies and Expression Analysis (LTEA) Assay for Insulin Like Growth Factor 1 (IGF1) using HepaRG (AID 2283506)
In short: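 HepaRG, plated 48 h, then switched to serum-free induction media; test chemical 8-pt half-log from 100 uM (0.5% DMSO), duplicate, 48 h. Lysis in RLT, TaqMan qRT-PCR, norm. ACTB/GAPDH/POLR2A. Bidirectional fit vs DMSO.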

[5] = read-out: Intercellular Adhesion Molecule 1 (ICAM1), ICAM1 (gene 3383); experiment: LTEA_HepaRG_ICAM1: Life Technologies and Expression Analysis (LTEA) Assay for Intercellular Adhesion Molecule 1 (ICAM1) using HepaRG (AID 2283507)
In short: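 Readout is qRT-PCR mRNA level, normalized to three housekeeping genes and fitted bidirectionally against 0.5% DMSO vehicle. Human HepaRG cultures received compound for 48 h, top concentration 100 uM with half-log dilutions.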

[6] = read-out: Insulin-like growth factor-binding protein 1 (IGFBP1), IGFBP1 (gene 3484); experiment: LTEA_HepaRG_IGFBP1: Life Technologies and Expression Analysis (LTEA) Assay for Insulin-like growth factor-binding protein 1 (IGFBP1) using HepaRG (AID 2283508)
In short: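 Thawed HepaRG cells are plated for 48 h, switched to serum-free induction medium, then dosed in duplicate for another 48 h (100 uM top, half-log steps). Lysates in RLT go to qRT-PCR, and gain or loss of signal is fitted relative to vehicle.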

[7] = read-out: Interleukin 6 (IL6), IL6 (gene 3569); experiment: LTEA_HepaRG_IL6: Life Technologies and Expression Analysis (LTEA) Assay for Interleukin 6 (IL6) using HepaRG (AID 2283509)
In short: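 Differentiated human HepaRG cells, plated 48 h then switched to serum-free induction medium, were exposed in duplicate for 48 h to eight half-log concentrations up to 100 uM in 0.5% DMSO. IL6 mRNA measured by qRT-PCR, normalized to ACTB/GAPDH/POLR2A.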

[8] = read-out: Interleukin 6 Receptor (IL6R), IL6R (gene 3570); experiment: LTEA_HepaRG_IL6R: Life Technologies and Expression Analysis (LTEA) Assay for Interleukin 6 Receptor (IL6R) using HepaRG (AID 2283510);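 as to AC50: TaqMan qRT-PCR signal normalized to ACTB GAPDH and POLR2A housekeeping genes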
In short: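 Readout is IL6R transcript level by TaqMan qRT-PCR, normalized to three housekeeping genes and fitted bidirectionally against 0.5% DMSO controls. Human HepaRG cells received chemicals for 48 h in serum-free induction medium, highest concentration 100 uM.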

[9] = read-out: Potassium channel subfamily K member 1 (KCNK1), KCNK1 (gene 3775); experiment: LTEA_HepaRG_KCNK1: Life Technologies and Expression Analysis (LTEA) Assay for Potassium channel subfamily K member 1 (KCNK1) using HepaRG (AID 2283511)
In short: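 Differentiated human HepaRG cells in serum-free induction medium were exposed in duplicate for 48 h to 8 half-log concentrations up to 100 uM in 0.5% DMSO. KCNK1 mRNA was measured by TaqMan qRT-PCR, normalized to ACTB, GAPDH and POLR2A, and fitted bidirectionally versus DMSO.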

[10] = read-out: Keratin 19 (KRT19), KRT19 (gene 3880); experiment: LTEA_HepaRG_KRT19: Life Technologies and Expression Analysis (LTEA) Assay for Keratin 19 (KRT19) using HepaRG (AID 2283512)
In short: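 KRT19 transcript levels, measured by Fluidigm qRT-PCR against three housekeeping genes, are fitted for gain or loss of signal relative to DMSO. Human HepaRG cells receive test chemicals (top 100 uM, half-log steps, 0.5% DMSO) for 48 hours.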

[11] = read-out: JUN Transcription Factor, JUN (gene 3725); experiment: LTEA_HepaRG_JUN: Life Technologies and Expression Analysis (LTEA) Assay for JUN Transcription Factor using HepaRG (AID 2283513)
In short: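 Cells plated 48 h, medium switched to serum-free induction medium, then dosed 48 h (100 uM top, half-log dilutions, 0.5% DMSO). RNA isolated; JUN measured by qRT-PCR against three housekeeping genes; gain or loss fitted relative to DMSO.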

[12] = read-out: Lipoprotein lipase (LPL), LPL (gene 4023); experiment: LTEA_HepaRG_LPL: Life Technologies and Expression Analysis (LTEA) Assay for Lipoprotein lipase (LPL) using HepaRG (AID 2283515)
In short: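 Differentiated human HepaRG cells in serum-free induction medium were exposed in duplicate for 48 h to eight half-log concentrations (top 100 uM) in 0.5% DMSO. LPL mRNA was quantified by TaqMan qRT-PCR, normalized to ACTB, GAPDH and POLR2A.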

[13] = read-out: MicroRNA 122 (MIR122), gene 406906; experiment: LTEA_HepaRG_MIR122: Life Technologies and Expression Analysis (LTEA) Assay for MicroRNA 122 (MIR122) using HepaRG (AID 2283516); also: the transcript read is the microRNA miR-122
In short: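 HepaRG plated 48 h, switched to serum-free induction medium, then treated in duplicate for 48 h (100 uM top, half-log steps, 0.5% DMSO vehicle). RNA isolated, qRT-PCR performed, concentration-response fitted both directions relative to DMSO.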

[14] = read-out: matrix metalloproteinase-10 (MMP10), MMP10 (gene 4319); experiment: LTEA_HepaRG_MMP10: Life Technologies and Expression Analysis (LTEA) Assay for matrix metalloproteinase-10 (MMP10) using HepaRG (AID 2283517)
In short: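 HepaRG, collagen I, ~100,000 cells/well; serum-free induction medium; 48 h exposure, duplicate, 8-pt half-log to 100 uM, 0.5% DMSO. Readout: TaqMan qRT-PCR, normalized to ACTB/GAPDH/POLR2A; bidirectional fit vs DMSO.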

[15] = read-out: MYC, MYC (gene 4609); experiment: LTEA_HepaRG_MYC: Life Technologies and Expression Analysis (LTEA) Assay for MYC using HepaRG (AID 2283518)
In short: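 HepaRG, ~100,000 cells/well, collagen I; 48 h plating; serum-free induction medium; 48 h dosing, duplicate, 100 uM top, half-log, 0.5% DMSO; total RNA → qRT-PCR MYC; gain/loss fit vs DMSO.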

[16] = read-out: matrix metalloproteinase-3 (MMP3), MMP3 (gene 4314); experiment: LTEA_HepaRG_MMP3: Life Technologies and Expression Analysis (LTEA) Assay for matrix metalloproteinase-3 (MMP3) using HepaRG (AID 2283519)
In short: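 Differentiated human HepaRG cells, plated 48 h on collagen I, were exposed in duplicate for 48 h in serum-free induction medium to eight half-log concentrations up to 100 uM in 0.5% DMSO. MMP3 mRNA was quantified by TaqMan qRT-PCR, normalised to ACTB, GAPDH and POLR2A.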

[17] = read-out: Paternally Expressed 10 (PEG10), PEG10 (gene 23089); experiment: LTEA_HepaRG_PEG10: Life Technologies and Expression Analysis (LTEA) Assay for Paternally Expressed 10 (PEG10) using HepaRG (AID 2283520)
In short: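 HepaRG, 48 h post-plating → serum-free induction medium → 48 h chemical exposure (duplicate, 8-pt, max 100 uM, half-log, 0.5% DMSO) → lysis in RLT → TaqMan qRT-PCR for PEG10, ACTB/GAPDH/POLR2A normalisation.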

[18] = read-out: Nuclear factor NF-kappa-B p105 subunit (Homo sapiens) (UniProt P19838); experiment: LTEA_HepaRG_NFKB1: Life Technologies and Expression Analysis (LTEA) Assay for Nuclear Factor Kappa B Subunit 1 (NFKB1) using HepaRG (AID 2283521);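 also: TaqMan qRT-PCR transcript normalised to ACTB GAPDH and POLR2A housekeeping genes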
In short: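 NFKB1 transcript was measured by TaqMan qRT-PCR on Fluidigm arrays, normalised to three housekeeping genes and fitted in both directions against 0.5% DMSO. HepaRG cells were dosed in duplicate for 48 h in serum-free induction medium, eight half-log steps from 100 uM.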

[19] = read-out: Protein phosphatase 2A (PPP2R4), PTPA (gene 5524); experiment: LTEA_HepaRG_PPP2R4: Life Technologies and Expression Analysis (LTEA) Assay for Protein phosphatase 2A (PPP2R4) using HepaRG (AID 2283522)
In short: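 Readout is PPP2R4 transcript level by microfluidic qRT-PCR after 48 h chemical treatment of human HepaRG liver cells. Concentrations spanned 100 uM downward in half-log steps; gain or loss of signal was fitted relative to DMSO.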

Measured: AC50

Chain of Nuclear factor NF-kappa-B p105 subunit (Homo sapiens) (P19838 whole entry, looked up): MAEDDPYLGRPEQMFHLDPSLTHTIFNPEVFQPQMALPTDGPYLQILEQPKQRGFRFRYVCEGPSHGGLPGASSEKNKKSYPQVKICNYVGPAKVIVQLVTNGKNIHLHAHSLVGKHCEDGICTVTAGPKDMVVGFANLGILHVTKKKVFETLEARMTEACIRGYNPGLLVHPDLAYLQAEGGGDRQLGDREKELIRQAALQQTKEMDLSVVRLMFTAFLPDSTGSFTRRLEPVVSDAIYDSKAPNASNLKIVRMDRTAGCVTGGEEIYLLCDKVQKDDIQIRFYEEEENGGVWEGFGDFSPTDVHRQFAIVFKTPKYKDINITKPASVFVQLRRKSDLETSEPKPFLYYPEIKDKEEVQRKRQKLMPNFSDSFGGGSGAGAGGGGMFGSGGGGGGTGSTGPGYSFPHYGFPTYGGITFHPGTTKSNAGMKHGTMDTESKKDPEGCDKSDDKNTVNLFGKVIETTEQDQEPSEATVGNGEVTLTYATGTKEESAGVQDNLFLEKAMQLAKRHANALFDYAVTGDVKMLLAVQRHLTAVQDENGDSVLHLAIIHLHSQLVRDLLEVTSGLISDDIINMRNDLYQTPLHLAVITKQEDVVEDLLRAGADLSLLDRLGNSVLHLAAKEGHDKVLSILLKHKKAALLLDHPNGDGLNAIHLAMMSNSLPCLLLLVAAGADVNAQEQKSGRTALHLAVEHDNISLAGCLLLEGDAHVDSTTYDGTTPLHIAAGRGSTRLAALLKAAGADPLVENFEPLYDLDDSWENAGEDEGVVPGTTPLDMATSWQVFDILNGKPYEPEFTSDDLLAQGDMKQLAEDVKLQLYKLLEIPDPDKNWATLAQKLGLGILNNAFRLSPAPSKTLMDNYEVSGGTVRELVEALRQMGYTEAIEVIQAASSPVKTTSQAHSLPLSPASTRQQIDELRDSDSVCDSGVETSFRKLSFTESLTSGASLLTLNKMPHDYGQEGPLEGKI
Chain of Hypoxia-inducible factor 1-alpha (Homo sapiens) (Q16665 whole entry, looked up): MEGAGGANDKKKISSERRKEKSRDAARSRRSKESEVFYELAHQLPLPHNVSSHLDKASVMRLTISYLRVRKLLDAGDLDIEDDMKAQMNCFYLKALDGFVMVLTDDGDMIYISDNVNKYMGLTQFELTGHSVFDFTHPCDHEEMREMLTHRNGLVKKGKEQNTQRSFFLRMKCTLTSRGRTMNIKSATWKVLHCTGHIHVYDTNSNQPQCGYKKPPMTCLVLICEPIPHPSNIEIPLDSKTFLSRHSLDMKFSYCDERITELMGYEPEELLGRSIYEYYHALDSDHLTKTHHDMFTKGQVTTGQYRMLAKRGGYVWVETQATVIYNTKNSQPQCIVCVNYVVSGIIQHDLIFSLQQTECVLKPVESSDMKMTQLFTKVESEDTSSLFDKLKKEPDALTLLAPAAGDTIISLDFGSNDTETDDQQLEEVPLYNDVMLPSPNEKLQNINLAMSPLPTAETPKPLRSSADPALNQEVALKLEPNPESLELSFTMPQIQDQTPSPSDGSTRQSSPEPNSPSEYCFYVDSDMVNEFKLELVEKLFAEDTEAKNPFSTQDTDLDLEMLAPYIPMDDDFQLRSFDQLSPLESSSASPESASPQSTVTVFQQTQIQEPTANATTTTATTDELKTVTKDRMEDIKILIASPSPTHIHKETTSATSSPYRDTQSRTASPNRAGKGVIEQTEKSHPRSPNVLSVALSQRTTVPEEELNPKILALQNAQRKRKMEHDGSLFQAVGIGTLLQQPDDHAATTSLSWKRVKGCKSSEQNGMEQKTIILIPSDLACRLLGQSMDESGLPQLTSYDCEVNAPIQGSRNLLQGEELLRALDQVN

ClC1C(Cl)C(Cl)C(Cl)C(Cl)C1Cl (centres undefined)
inactive: [1] | [2] | [3] | [5] | [6] | [7] | [8] | [9] | [10] | [11] | [12] | [13] | [14] | [15] | [16] | [18] | [19]
active: [2] 25.4 µM | [4] 6.89 µM | [17] 4.25 µM and 27.6 µM

CCc1ccc(C(=O)NN(C(=O)c2cc(C)cc(C)c2)C(C)(C)C)cc1
active: [2] 50 µM
inactive: all other assays above

COP(=O)(OC)OC=C(Cl)Cl
inactive: all assays above

CCC(C)(NC(=O)c1cc(Cl)c(C)c(Cl)c1)C(=O)CCl (centres undefined)
active: [2] 80.6 µM | [3] 77.4 µM | [6] 80.8 µM | [9] 50.2 µM | [10] 32.4 µM | [12] 90.1 µM | [13] 75.5 µM | [14] 50.2 µM | [15] 50.2 µM | [17] 59.2 µM
inactive: [1] | [4] | [5] | [7] | [8] | [11] | [16] | [18] | [19]

CC(C)(C)C(O)C(Oc1ccc(Cl)cc1)n1cncn1 (centres undefined)
inactive: [1] | [3] | [5] | [6] | [7] | [8] | [9] | [10] | [11] | [12] | [13] | [14] | [15] | [16] | [17] | [18] | [19]
active: [2] 21 µM and 32.8 µM and 21.6 µM | [4] 16 µM and 23.4 µM and 14.4 µM | [8] 50 µM | [16] 50 µM | [17] 1.4 µM
